Compound activity (PubChem)
A selection: hits, their analogues and other compounds. The true share with any hit is near 2%.
Rin1-Abl PPI inh: human Rin1-Abl interaction inhibition. P00519+Q13671. TR-FRET Rin1/Abl binding, biochemical. inhibition, % at 7.35 µM. 0.4% of 360,000 active; in the data active means inhibition above about 5%, passing the limit was not always enough
MBD2 inh: MBD2-methylated oligo binding inhibition; TR-FRET, MBD2 binding to methylated oligonucleotide; inhibition, % at 4.4 µM; 0.31% of 370,000 active; AID 686964; in the data active means inhibition above about 13%
Target sequence (Q9UBB5 whole entry, looked up): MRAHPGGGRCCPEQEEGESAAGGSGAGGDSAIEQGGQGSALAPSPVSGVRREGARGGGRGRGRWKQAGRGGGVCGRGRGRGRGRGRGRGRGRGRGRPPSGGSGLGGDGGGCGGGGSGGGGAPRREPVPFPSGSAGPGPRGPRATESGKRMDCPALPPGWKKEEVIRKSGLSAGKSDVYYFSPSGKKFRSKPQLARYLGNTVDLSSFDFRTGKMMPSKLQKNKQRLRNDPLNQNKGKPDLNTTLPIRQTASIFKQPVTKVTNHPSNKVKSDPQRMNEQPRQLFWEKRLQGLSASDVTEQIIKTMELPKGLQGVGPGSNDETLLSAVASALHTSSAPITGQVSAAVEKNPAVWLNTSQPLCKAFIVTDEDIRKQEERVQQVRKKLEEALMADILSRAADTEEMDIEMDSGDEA
LEDGF integ inh: blocks HIV-1 LEDGF/p75-dependent DNA integration; TR-FRET IN-LEDGF/p75 DNA integration, Eu/Cy5; inhibition, % at 3.7 µM; 0.64% of 370,000 active;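 active means inhibition above the screen-wide mean plus 3 SD, cut at about 13% in these data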;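 further: signal is the Cy5 over europium emission ratio at 671 and 618 nm; 0% = plate median of compound wells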
UHRF1 MBD2 ctr: human UHRF1 methylated DNA binding inhibitors | Q96T88 | UHRF1 binding to methylated oligo, TR-FRET | inhibition, % at 4.4 µM | 0.75% of 370,000 active | AID 687016; in the data active means inhibition above about 21%;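 further: UHRF1 SRA domain binding a hemimethylated CpG hairpin DNA probe; 0% = median of test compound wells and 100% = reference inhibitor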
TCR CD3 inh: human TCR-CD3 binding inhibition; TAMRA-labeled TCR probe fluorescence, biochemical; inhibition, % at 9.4 µM; 0.37% of 360,000 active; in the data active means inhibition above about 19%;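 further: recombinant mutant TCR 2C K166C tagged with TAMRA read by polarization; 0% = receptor in buffer alone and 100% = receptor with positive control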
IN multimer up: activates HIV-1 integrase multimerization in LEDGF counter-screen; shares compounds with LEDGF integ inh; TR-FRET HIV-1 integrase multimerization, biochemical; activation, % at 7.7 µM; 17% of 2,000 active; AID 1053131; in the data active means activation above about 8.9%
TR-FRET interf: counter-screen for LEDGF/p75 integration inhibitors: TR-FRET optical interference; 2,000 tested, under 10 active; AID 1053135; shares compounds with LEDGF integ inh; TR-FRET optical interference counterscreen, HIV-1 IN multimerization; inhibition, % at 7.7 µM;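 active means inhibition above the mean over all tested compounds plus 3 SD, which no compound reached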;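 further: 0% = integrase with antibodies and DMSO and 100% = antibodies without integrase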
IN-LEDGF confirm: LEDGF/p75-dependent HIV-1 integration inhibition, confirmation; shares compounds with LEDGF integ inh; TR-FRET LEDGF/p75-dependent HIV-1 integration, biochemical; inhibition, % at 3.7 µM; 36% of 2,000 active; in the data active means inhibition above about 14%
Starred values were filed as active, the others as inactive; x = no result given.

SMILES	Rin1-Abl PPI inh	MBD2 inh	LEDGF integ inh	UHRF1 MBD2 ctr	TCR CD3 inh	IN multimer up	TR-FRET interf	IN-LEDGF confirm
COc1ccc(-c2cnc(N)n2CC2CCCO2)cc1 (stereo not drawn)	2.2	8.3	27.6*	1.9	-14.1	-0.5	2.4	-5.0
COc1ccc(-c2csc(NC(=O)c3cccs3)c2C(=O)O)cc1OC	-3.1	4.9	17.9*	0.0	1.5	1.5	-7.6	10.1
CC(C)CN1C(=O)[C@]2(CC(=O)N(C)C2c2ccccc2)c2cc(-n3cc(C4=CCCCC4)nn3)ccc21 (stereo partly drawn)	x	-0.8	-2.0	-1.2	x	x	x	x
CCCc1nc2nc(C)c(NS(=O)(=O)c3ccc(CC(C)C)cc3)c(=O)n2[nH]1	2.3	5.1	1.8	2.2	-7.7	x	x	x
Oc1ccccc1CNc1cccc2cccnc12	0.6	-18.7	31.1*	-8.4	-8.4	4.6	-16.4	-0.1
O=C(CCc1ccccc1)Nc1cccc(NC(=O)CCc2ccccc2)c1	0.6	-1.2	0.5	0.6	1.4	x	x	x
Cc1ccc(S(=O)(=O)Nc2cc(C(=O)N3CCOCC3)ccc2N2CCCCC2)cc1	1.2	-4.9	24.5*	2.0	6.9	0.9	-4.6	-1.9
O=C(NC(Cc1ccccc1)C(=O)O)/C(=C\c1ccco1)NC(=O)c1ccccc1Br (stereo not drawn)	-2.6	0.8	16.5*	0.2	-2.8	0.4	-1.8	0.6
O=C(NCc1cccs1)c1ccc2sc([C@@H]3O[C@H](CO)[C@H](O)[C@H](O)[C@H]3O)nc2c1	3.8	-3.4	33.0*	0.8	-1.8	-0.8	3.0	-10.3
Cc1ccccc1NC1=C/C(=N\S(=O)(=O)c2ccc(C(=O)O)cc2)c2ccccc2C1=O	-1.9	-9.2	40.1*	-1.4	4.2	0.2	-0.9	74.1*
CCc1cccc(NC(=O)CCCN2C(=O)NC(C)(C)C2=O)c1	2.5	0.2	2.4	7.4	-6.7	x	x	x
COc1ccc(CCNC(=O)c2cc3c(=O)n4ccccc4nc3n(CCN3CCOCC3)c2=N)cc1	-13.1	-0.6	-8.5	2.0	-2.3	x	x	x
Cc1ccc(CNC(=O)/C=C/c2cccs2)cc1	2.5	0.9	25.2*	-3.5	2.4	3.6	-13.8	-5.1
Cc1noc(/C=C/N(C)C)c1S(=O)(=O)N1CCC(C(=O)O)CC1	1.3	-0.9	17.2*	2.6	-1.2	-1.5	7.4	2.3
CC(C)(C)NC(=O)NC(=O)CSc1ccc(S(=O)(=O)N2CCCCC2)cn1	0.4	-5.7	20.2*	-0.9	-2.6	0.8	-4.0	1.1
Cc1cccc(-c2n[nH]c(=S)n2/N=C/C=C/c2ccco2)c1	0.0	11.3	29.3*	26.5*	13.9	2.3	-11.6	8.1
COc1ccc(C[C@@H]2CN3C(=NC[C@@H]3C)N2C[C@H](C)NC(=O)CCC2CCCCC2)cc1	2.9	2.5	52.0*	2.4	0.5	-3.3	11.9	-4.2
CN(C)c1ncnc2c1ncn2[C@H]1CN(Cc2cccnc2)C[C@@H](CO)O1	-4.4	0.8	51.8*	-1.3	2.2	-1.0	4.9	-6.5
COc1ccc2[nH]c(=O)c(CN(C(=O)C(C)C)c3ccccc3OC)cc2c1	-3.4	-6.1	18.9*	2.1	4.7	1.2	-6.0	-14.7
CC(=NNC1=NCCN1)c1cnn(C2=NCCN2)c1C	-3.2	-1.9	18.2*	-0.6	-0.9	0.7	-3.4	-0.9
CCOc1cccc(-c2cc(NCCc3ccccn3)n3nccc3n2)c1	-4.1	-0.1	2.9	0.0	1.6	x	x	x
CCOC(=O)N1CCN(S(=O)(=O)c2ccc(OC)c(Cl)c2Cl)CC1	-1.5	-2.1	0.4	-1.2	3.7	x	x	x
COc1ccc(NCc2cc3cc(OC)ccc3[nH]c2=O)cc1	0.9	-2.1	15.6*	-8.0	-3.2	2.1	-7.3	-0.4
CCOC(=O)C1CCCN(Cc2ccccc2Cl)C1 (stereo not drawn)	-2.2	0.3	15.7*	-3.3	-3.0	-2.4	11.9	1.7
NC(=O)CSc1nc2scc(-c3ccco3)c2c(=O)n1-c1ccccc1	5.3	0.7	17.5*	3.0	2.0	-0.6	2.9	4.6
SMILES	Rin1-Abl PPI inh	MBD2 inh	LEDGF integ inh	UHRF1 MBD2 ctr	TCR CD3 inh	IN multimer up	TR-FRET interf	IN-LEDGF confirm
O=C1c2cc(O)c(O)cc2S(=O)(=O)C1c1ccccc1 (stereo not drawn)	-1.4	2.0	22.6*	27.4*	5.6	1.6	-8.1	7.6
Cc1ccc(-n2c(-c3ccccc3)cc(/C=N/NC(=O)CC#N)c2-c2ccccc2)cc1	x	2.8	1.3	8.2	-0.5	x	x	x
CC1OC(Nc2cccc3ccccc23)C(O)C(O)C1O (stereo not drawn)	8.1	-7.6	36.3*	-4.5	-3.1	2.5	-12.6	5.2
COc1cc(C2c3cc4c(cc3CC3COC(=O)N32)OCO4)cc(OC)c1OC (stereo not drawn)	4.3	-1.5	0.7	6.6	0.8	x	x	x
CCOC(=O)C1=C(O)/C(=C/c2ccc(CNC(=O)C(=O)Nc3ccc(C)cc3)o2)N=C1C	-1.0	0.0	35.1*	7.7	-7.2	0.5	-2.6	10.5
COCCNC(=O)C1(C)CCCN(C(=O)c2ccc(F)c(Cl)c2)C1 (stereo not drawn)	-2.2	2.3	-2.6	-0.7	-6.1	x	x	x
O=C(CN1CCCC1)Nc1cccc(Cl)c1	4.2	2.6	0.1	2.2	-1.2	x	x	x
O=C(CSc1nc2ccccc2[nH]1)NN=Cc1ccccc1C(=O)O	x	-5.2	-1.6	-1.8	x	x	x	x
CC(=O)Nc1ccc(NC(=O)c2ccccc2CCc2ccccc2)cc1	-2.1	0.5	1.0	1.4	-1.2	x	x	x
COc1ccc(S(=O)(=O)NC(C(=O)OCC(=O)Nc2ccc(N3CCOCC3)cc2)C(C)C)cc1 (stereo not drawn)	-0.5	4.2	-4.9	0.1	-3.2	x	x	x
COc1ccc(C2C(C(C)=O)=C(C)N=c3s/c(=C\c4ccco4)c(=O)n32)c(OC)c1 (stereo not drawn)	-1.2	-1.7	14.8*	-2.9	-9.5	-1.4	6.8	-0.3
Cc1csc(NC(=O)c2cc(C)nc3ccccc23)n1	-2.5	-1.4	-3.6	-1.7	-0.1	x	x	x
O=S1(=O)c2ccc(N3CCSCC3)cc2Oc2ccccc2CN1Cc1cn(Cc2ccc(F)cc2)nn1	x	-3.7	1.2	2.2	x	x	x	x
CCCC(=O)N1CCCC1(C)C(=O)Nc1ccc2cn[nH]c2c1 (stereo not drawn)	3.5	6.9	5.2	1.1	-1.3	x	x	x
O=[N+]([O-])c1ccc(Cl)c2c1C1C=CCC1C(c1ccccn1)N2 (stereo not drawn)	-3.2	-0.8	5.2	-5.7	3.0	x	x	x
C(=C\n1nnc2ccccc21)/c1ccc[nH]1	2.1	6.7	27.0*	7.1	3.1	4.4	-22.3	37.3*
CN(C)c1ccc(N/C=C/C(=O)c2ccccc2)cc1	3.1	-3.4	14.8*	2.6	8.4	4.8	-24.3	4.7
CCCCN1C(=O)C(=Nc2cccc3cnccc23)c2ccccc21	-0.9	-16.8	16.1*	-4.4	-3.0	1.2	-6.3	23.5*
